Experimental data reported in PubChem BioAssay AID1016 (Sanford-Burnham Center for Chemical Genomics, 2008).
The campaign covered roughly 200,000 compounds. About 330 (0.17%) were called active. This is one part of a sample in which actives are shown more often than they occur. A number with no mark means an inactive call.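 How the source made its calls: active means activation factor of 2 or more at 20 µM, a signal rise over negative controls twice the positive control's; inactive means the rest.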

test system: alkaline phosphatase, intestinal [Bos taurus]; experiment: IAP enzyme activity enhancers – biochemical, bovine IAP, CDP-star luminescence, primary screen (AID 1016); settings: purified bovine IAP, 30 min, at 20 µM, stronger effect = higher value

For `Cc1cc(C)cc(NC(=S)NC2CC3CCCC(C2)N3Cc2cccs2)c1` (stereo not given), the activation factor was 3 (active).

First: COP(=O)(OC)C(NC(=O)c1ccc(C)cc1)C(Cl)(Cl)Cl (stereo not given)
Second: CN(C)C(=O)Oc1ccc(OCc2cccc[n+]2C)cc1
The activation factor of the first is lower: 0.8 for the first, 1 for the second.

Compared with `CCOC(=O)C1SC2(C(F)(F)C(F)F)CC1(O)c1c(c(OC)c3occc3c1OC)O2` (stereo not given), `CN(C)CC1CCCCC1OC(=O)c1ccc(Cl)c(Cl)c1` (stereo not given) is higher in activation factor: 0.9 for the first, 1 for the second.
